Assay results published in PubChem BioAssay AID488969 (Vanderbilt High Throughput Screening Facility, 2010).
Where “and” joins values, the source holds several entries; their conditions need not be identical. Equal entries are not always repeated. In all, about 110,000 compounds were measured (“z-score”: median about -0.1, highest 2% from about 2 on). The list comes from a sample in which the highest values are over-represented; it also holds similar structures and randomly drawn compounds. Calls of active or inactive are those of the source.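 How the source made its calls: active means z-score in the third read window above 3 or below -3; inactive means the rest.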

biological target: Metabotropic glutamate receptor 8 (Rattus norvegicus) (UniProt P70579); test: mGluR8 Gi/Go-coupled signaling modulation – cell-based, rat, thallium flux, HTS, primary screen (AID 488969); settings: HEK293 rat mGluR8, GIRK (G protein-gated inwardly rectifying potassium channel) thallium flux, FluoZin2; at 10 µM; stronger effect = higher value; submaximal glutamate (EC20) added with thallium
Sequence (P70579 whole entry, looked up): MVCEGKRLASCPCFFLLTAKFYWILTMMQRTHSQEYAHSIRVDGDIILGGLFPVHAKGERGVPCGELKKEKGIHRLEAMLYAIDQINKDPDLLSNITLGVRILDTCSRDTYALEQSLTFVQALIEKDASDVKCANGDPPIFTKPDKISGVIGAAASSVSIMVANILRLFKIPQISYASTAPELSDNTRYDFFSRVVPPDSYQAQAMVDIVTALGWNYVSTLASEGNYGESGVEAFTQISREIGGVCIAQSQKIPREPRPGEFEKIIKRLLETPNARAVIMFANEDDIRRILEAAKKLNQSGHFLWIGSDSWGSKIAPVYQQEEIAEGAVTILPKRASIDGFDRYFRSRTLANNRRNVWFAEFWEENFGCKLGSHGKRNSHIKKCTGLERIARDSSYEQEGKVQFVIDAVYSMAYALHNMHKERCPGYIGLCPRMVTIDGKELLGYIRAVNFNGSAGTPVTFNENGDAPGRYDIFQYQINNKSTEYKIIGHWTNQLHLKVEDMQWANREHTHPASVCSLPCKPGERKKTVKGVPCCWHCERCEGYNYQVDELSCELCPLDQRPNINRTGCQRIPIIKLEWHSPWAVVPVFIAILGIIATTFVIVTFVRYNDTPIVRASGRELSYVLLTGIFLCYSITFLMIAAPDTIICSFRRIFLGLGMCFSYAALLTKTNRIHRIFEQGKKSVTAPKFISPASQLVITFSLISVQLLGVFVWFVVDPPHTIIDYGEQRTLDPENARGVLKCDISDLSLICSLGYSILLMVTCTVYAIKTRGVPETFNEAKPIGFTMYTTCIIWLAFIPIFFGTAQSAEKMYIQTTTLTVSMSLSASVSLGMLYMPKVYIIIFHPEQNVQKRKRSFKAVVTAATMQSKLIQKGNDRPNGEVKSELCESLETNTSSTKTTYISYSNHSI

Row | Structure (SMILES) | z-score
1 | O=C(Nc1ccc2c(c1)OCCO2)NC12CC3CC(CC(C3)C1)C2 | 2.32
2 | N#Cc1c(N2CCN(C(=O)c3ccccc3)CC2)nc(-c2ccccc2)c2c1CCCC2 | 2.92
3 | O=C(Cc1c[nH]c2ccccc12)NCc1ccc(Cl)cc1 | 0.348
4 | Cc1ccc(C(=O)C(C(=O)/C=C/c2ccccc2)=C2SCCCS2)cc1 | 0.0319
5 | CN(C)c1ccc(C2C3C(=O)NC(=O)C3ON2c2ccc(Cl)cc2)cc1 (stereo not given) | 2.58
6 | COCCNC(=O)c1ccc(C(=O)C(=O)c2ccccc2)cc1 | -0.189
7 | C/C(CC(O)c1ccc2ccccc2n1)=N/O (stereo not given) | 5.27 (active)
8 | COc1ccc(C/C(C)=N/NC(=S)Nc2ccc(C)c(C)c2)cc1 | 1.65
9 | Cn1c(C(=O)NCc2ccccn2)cc2c(=O)n(C)c3ccccc3c21 | 0.138
10 | Cc1ccc(C)c(-n2c(SCC(N)=O)nnc2-c2ccccn2)c1 | -0.142
11 | Cc1ccc(S(=O)(=O)NC2(C(F)(F)F)C(=O)Nc3c2c(=O)n(C)c(=O)n3C)cc1 (stereo not given) | -0.423
12 | CN(C(=O)c1ccccn1)c1nnc(-c2cnccn2)s1 | -0.729
13 | CC(/C=N/NC(=O)c1cc(-c2ccccc2)nc2ccccc12)=C\c1ccco1 | -0.0414
14 | CN(C1CCS(=O)(=O)C1)S(=O)(=O)c1ccc(C2CCCCC2)cc1 (stereo not given) | 0.314
15 | O=C(O)CC(=O)NC12CC3CC(CC(C3)C1)C2 | -0.251 and -0.244
16 | CC(=O)Nc1ccc(OCC(O)CN2C(C)CCCC2C)cc1 (stereo not given) | -0.417
17 | CC(C)(C)S(=O)c1cccs1 (stereo not given) | 0.555
18 | O=C(CS(=O)(=O)Cc1ccccc1)Nc1ccc(S(=O)(=O)N2CCOCC2)cc1 | -0.109
19 | O=C(CSc1ncnc2sc3c(c12)CCCCC3)NCc1ccco1 | 1.08
20 | O=C(NC(=S)Nc1ccccc1Cl)c1csnn1 | 11.5 (active)
21 | CC1CCCC(n2c(=S)[nH]c3ccccc3c2=O)C1C (stereo not given) | 9.07 (active)
22 | Cc1ccc(NS(=O)(=O)c2cccc(C(=O)N/N=C/c3c(C)nn(-c4ccccc4)c3N3CCCC3)c2)c(C)c1 | -0.38

Row | Structure (SMILES) | z-score
23 | O=C(NC(=S)Nc1ccc2c(c1)OCCO2)c1ccccc1 | 2.12
24 | CCOC(=O)Cn1c(=N)n(Cc2ccccc2F)c2ccccc21 | 3.72 (active)
25 | O=C(O)c1ccccc1NS(=O)(=O)c1cccc(C(F)(F)F)c1 | -0.814
26 | Cc1cc(/C=C2\SC(=S)NC2=O)c(C)n1C | -0.121
27 | CC(C)c1ccccc1NC(=S)NN(Cc1ccccc1)c1ccccc1 | -0.164
28 | Cn1nc(Oc2nc(N3CCOCC3)nc(N3CCOCC3)n2)ccc1=O | 0.165
29 | CCOC(=O)c1cnc2cc3c(cn2c1=O)CCCC3 | 0.699
30 | CCCCn1ccnc1C(=O)c1cc(S(=O)(=O)N2CCOCC2)ccc1C | -0.0858
31 | CCOc1nc(Nc2ccc(OC)cc2)nc(OCC)n1 | -1.62
32 | COc1ccc(NC(=O)c2cccs2)cc1 | 0.303
33 | CC(=O)Nc1cccc(NC(=O)CSc2nnc(Cc3cccn3C)n2-c2ccc(C)cc2)c1 | -0.278
34 | Cc1ccc(-n2c(C3CC3c3ccc(Cl)cc3)n[nH]c2=S)cc1 (stereo not given) | 0.832
35 | O=C(O)CCCC(=O)NCCc1ccncc1 | 0.0989
36 | O=C(c1cnn2c(C(F)(F)F)cc(-c3ccco3)nc12)N1CCc2ccccc2C1 | -1.04
37 | CC(C)Cn1c(-c2ccc(Br)o2)n[nH]c1=S | 1.12
38 | CCCn1nc2cc(C(=O)NCCc3ccc(C)cc3)ccc2c1OCC | 2.73
39 | S=C(Nc1ccccc1Cl)Nc1ccc(Cl)cc1Cl | 5.05 (active)
40 | Cc1nnc(SCC(=O)N2CC(=O)Nc3ccccc32)n1Cc1ccccc1 | -0.151
41 | O=C(COc1ccccc1)NC(=S)Nc1ccc2c3c(cccc13)CC2 | 4.29 (active)
42 | O=C(Cn1cc2c(n1)CCCCC2)Nc1c(F)c(F)cc(F)c1F | 0.762
43 | O=C(Cn1cc(C(=O)c2cccs2)c2ccccc21)NC1CCCCC1 | -2.37
44 | COC(=O)C1CCCN1C(=O)c1cccs1 (stereo not given) | 5.05 (active)

Row | Structure (SMILES) | z-score
45 | CCN(CC)CCCN1C(=O)c2oc3ccccc3c(=O)c2C1c1cccs1 (stereo not given) | 13.2 (active)
46 | CCCn1c(=N)n(CC(=O)OCC)c2ccccc21 | -0.118
47 | COC(=O)Cc1c(C)nc2nc(-c3ccc(OC)cc3)[nH]n2c1=O | -0.0668
48 | COc1cccc(CNCCSc2nnnn2C)c1OC | 0.709
49 | CC(C)NC(=O)c1cc2cc(Br)ccc2oc1=O | -0.497
50 | Cc1ccc(OCCn2c(=O)sc3ccccc32)cc1 | -0.193
51 | CCOc1ccc(-c2nnc(-c3cccnc3)o2)cc1OCC | 0.0661
52 | CC1Cc2ccccc2N1C(=O)COC(=O)Cn1cnc2ccccc2c1=O (stereo not given) | -0.55
53 | Cc1nnn(C23CC4CC(CC(C4)C2)C3)n1 | -0.708
54 | Cc1nn(C(C)C(=O)NCc2ccccc2)c(C)c1[N+](=O)[O-] (stereo not given) | 0.375
55 | C=CCn1c(N)c(C(=O)Nc2ccc(C)c(C)c2)c2nc3ccccc3nc21 | 0.661
56 | C/C(=N\NC(=O)C(=O)Nc1cccc(C(F)(F)F)c1)c1ccc(Cl)s1 | 0.376
57 | O=C(c1cc(-c2ccccc2Cl)on1)N1CCN(C(=O)c2ccco2)CC1 | 0.424
58 | COc1ccc(C(CCNC(C)c2ccccc2)c2ccc(F)cc2)cc1 (stereo not given) | 1.71
59 | COC(=O)NC(=S)Nc1ccc(Oc2ccc(Cl)cc2)c(Cl)c1 | 1.29
60 | O=C(CCCN1C(=O)C2CCCCN2C1=O)N1CCN(c2ccc([N+](=O)[O-])cc2)CC1 (stereo not given) | 0.169
61 | c1cn(CC2(Cn3ccnc3)COC2)cn1 | 3.15 (active)
62 | O=C(O)CCC(=O)NC1CCCCC1NC(=O)CCC(=O)O (stereo not given) | 2.2
63 | Cc1nonc1OCC(C)(COc1nonc1C)NC(=O)c1ccc(Cl)cc1 | -0.0555
64 | COc1ccc(NC(=S)SC)cc1OC | 3.35 (active)
65 | CCc1cccc(CC)c1NC(=O)COC(=O)c1cccc(-c2ccc(OC(C)=O)cc2)c1 | -1.91
66 | CCOC(=O)c1c(C)oc2c1cc(O)c1ccccc12 | -0.493

Row | Structure (SMILES) | z-score
67 | C=CCNC(=O)COc1ccc(Br)cc1Cl | 0.0502
68 | CCc1cc(-c2n[nH]c(=S)n2-c2ccccc2C)cs1 | -0.325
69 | COc1ccc(NC(=O)CN(c2ccc(C)cc2)S(=O)(=O)c2c(C)nn(C)c2C)cc1OC | -0.248
70 | CCN1C(=O)CC(N2CCN(c3ccc(C(=O)c4ccccc4)cc3)CC2)C1=O (stereo not given) | -0.153
71 | CC(C)Oc1cccc(C(=O)NC(=S)Nc2ccccc2)c1 | 3.26 (active)
72 | COC(=O)c1sccc1NC(=O)CN(C)NS(=O)(=O)c1ccc(Cl)cc1 | -0.811
73 | Cc1cc(NC(=O)c2cnccn2)no1 | -0.0463
74 | Cc1cccc(C)c1-n1c(SCC(=O)N2CC(=O)Nc3ccccc32)nc2ccccc2c1=O | -0.109
75 | O=c1oc2ccccc2cc1-c1csc(Nc2nc3c(F)cccc3s2)n1 | 0.848
76 | Fc1ccc(CNC(=S)Nc2cccc(Cl)c2)cc1 | 5.18 (active)
77 | COc1ccc(N(C(=O)c2cnsn2)C(C(=O)NC2CCCCC2)c2ccncc2)cc1 (stereo not given) | 0.0313
78 | Cc1ccc(OCC(=O)Nc2cc(S(=O)(=O)N3CCCCC3)ccc2C)c([N+](=O)[O-])n1 | -0.377
79 | COc1ccc(NC(=S)NCc2ccco2)cc1 | -0.0213
80 | C=CCc1c(C)nc(C)nc1N/N=C/c1ccccc1O | 2.25
81 | CCC(=O)Nc1ccc(-c2csc(NNC(C)=O)n2)cc1 | -0.182
82 | CN(CC(=O)Nc1ccccc1Br)Cc1nc2ccccc2c(=O)[nH]1 | 0.733
83 | COc1ccccc1NC(=O)CS(=O)(=O)c1cccc2nsnc12 | 1.99
84 | O=C(NC(=S)Nc1ccccn1)c1cc(-c2ccccc2)nc2ccccc12 | 3.22 (active)
85 | CC(NC(=O)NC1CCCCC1)C(c1cccs1)N1CCN(Cc2ccccc2)CC1 (stereo not given) | -1.18
86 | Cc1c(NC(=S)NC(NC(=O)CC(C)C)C(Cl)(Cl)Cl)c(=O)n(-c2ccccc2)n1C (stereo not given) | 2.53
87 | CC(C)[C@H](NC(=O)OC(C)(C)C)c1nnc(SCC(=O)Nc2ccc(Br)cc2)o1 | -0.355
88 | Cc1ccc(C2C(C=Nc3c(C)n(C)n(-c4ccccc4)c3=O)=C(c3ccccc3)Oc3ccccc32)cc1 (stereo not given) | -0.137

Row | Structure (SMILES) | z-score
89 | COc1ccccc1OCCCOc1c(C)cc(C)cc1Br | -0.185
90 | CCN=c1scc(C)n1/N=C/c1ccc(O)c(O)c1O | -0.528
91 | Cn1c(=O)c2c(ncn2CC(=O)N/N=C/C(Br)=C/c2ccccc2)n(C)c1=O | 0.116
92 | O=C(COc1ccccc1)Nc1nccs1 | 1.35
93 | CCC(C)c1ccccc1NC(=O)COC(=O)c1ccc2[nH]c3c(c2c1)CCCC3 (stereo not given) | -0.0793
94 | NC(=O)N1CCN(C(=O)c2ccco2)CC1 | 0.536
95 | O=C(NC(=S)Nc1ccc(N2CCOCC2)c(Cl)c1)c1cncc(Br)c1 | 7.69 (active)
96 | CCC(=O)N/C(=N\OCc1ccc(F)cc1)c1nonc1NC(=O)CC | -0.064
97 | Cc1ccc(OCC(=O)NC(=S)Nc2cccc(NC(=O)c3ccc(Cl)cc3Cl)c2)cc1 | 0.148
98 | O=C(NC1CCCC1)C(c1ccccc1)N(C(=O)c1ccno1)c1ccccc1 (stereo not given) | 0.315
99 | Cc1cc(/C=C2/NC(=O)NC2=O)c(C)n1-c1ccccn1 | -0.389
100 | COCCN(C(=O)Nc1ccccc1)c1ccccc1 | -0.157
101 | Cc1ccc(NC(=O)N2C(=O)C3(OCCO3)c3ccccc32)cc1 | -0.237
102 | CCOC(=O)c1[nH]c(C)c(C(=O)NC2CCCCCC2)c1C | 0.781
103 | CCNc1nc(NCC)n2c(SC(C(=O)Nc3cc(C)ccc3OC)c3ccccc3)nnc2n1 (stereo not given) | -0.463
104 | CCOC(=O)C1=C(C)N(c2ccc(OC)cc2)C(=O)/C1=C\c1cccs1 | -0.132
105 | COc1cc(NC(=O)COC(=O)CNC(=O)c2ccc(Cl)cc2)c(C)cc1[N+](=O)[O-] | -0.644
106 | COc1cc(NC(=O)C(=O)NNC(=O)C2CCCCC2)c(OC)cc1Cl | 3.98 (active)
107 | S=C(NC1CCCCC1)N(CCc1nc2ccccc2[nH]1)C1CCCC1 | -1.02
108 | CSc1nc(N2CCOCC2)c2c(c1C#N)CCCCC2 | -0.315
109 | O=C(c1sc2ccccc2c1Cl)N(Cc1ccccc1)C1CCS(=O)(=O)C1 (stereo not given) | 1.16
110 | CCOC(=O)N1CCN(c2cc(=O)n(-c3ccc(OCC)cc3)c(=O)[nH]2)CC1 | -0.000123
